Reference: publication PMC7862700, “An all-to-all approach to the identification of sequence-specific readers for epigenetic DNA modifications on cytosine”

What was measured:
Test in all cases: DAPPL (digital affinity profiling via proximity ligation, sequencing); 10 mM Tris-HCl pH 7.5, 50 mM NaCl, 1 mM DTT, 4% glycerol, room temperature, 30 min; GST-TFs on glutathione beads, 16-mer random dsDNA library, 0.1% formaldehyde crosslink after washing; high values mean tight binding
Conditions in all cases: protein: recombinant; tags: N-terminal GST; dsDNA, one strand shown
FLI1 = biological target: T1, FLI1 (Homo sapiens, UniProt Q01543 1-452)
T1 sequence: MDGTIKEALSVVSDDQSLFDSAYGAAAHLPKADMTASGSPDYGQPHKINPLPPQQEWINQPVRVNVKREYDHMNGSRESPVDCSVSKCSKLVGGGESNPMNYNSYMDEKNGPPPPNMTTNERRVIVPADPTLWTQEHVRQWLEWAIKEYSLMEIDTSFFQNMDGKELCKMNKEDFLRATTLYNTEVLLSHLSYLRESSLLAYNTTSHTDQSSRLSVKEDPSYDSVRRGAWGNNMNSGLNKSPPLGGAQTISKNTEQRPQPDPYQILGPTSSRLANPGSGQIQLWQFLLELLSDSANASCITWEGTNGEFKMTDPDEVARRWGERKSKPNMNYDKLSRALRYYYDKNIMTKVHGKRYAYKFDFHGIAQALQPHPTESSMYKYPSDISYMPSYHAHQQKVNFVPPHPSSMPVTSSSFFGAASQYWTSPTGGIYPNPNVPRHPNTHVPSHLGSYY
Summary of the method: (§1)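 Pools were built from human transcription factors expressed in yeast as GST fusions, captured on glutathione beads and DNA-barcoded, along with a tag-only sample. Incubation with 200 nmole of a 16-mer random double-stranded DNA library lasted 30 min at room temperature in Tris/NaCl/DTT/glycerol buffer, and was followed by washing, 0.1% formaldehyde crosslinking, proximity ligation, PCR amplification and Illumina NextSeq500 sequencing. Binding signal is the quotient of each hexamer's read frequency for a factor and its frequency for the tag-only sample.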

ELK1 = biological target: T2, ELK1 (Homo sapiens, UniProt P19419 1-428)
T2 sequence: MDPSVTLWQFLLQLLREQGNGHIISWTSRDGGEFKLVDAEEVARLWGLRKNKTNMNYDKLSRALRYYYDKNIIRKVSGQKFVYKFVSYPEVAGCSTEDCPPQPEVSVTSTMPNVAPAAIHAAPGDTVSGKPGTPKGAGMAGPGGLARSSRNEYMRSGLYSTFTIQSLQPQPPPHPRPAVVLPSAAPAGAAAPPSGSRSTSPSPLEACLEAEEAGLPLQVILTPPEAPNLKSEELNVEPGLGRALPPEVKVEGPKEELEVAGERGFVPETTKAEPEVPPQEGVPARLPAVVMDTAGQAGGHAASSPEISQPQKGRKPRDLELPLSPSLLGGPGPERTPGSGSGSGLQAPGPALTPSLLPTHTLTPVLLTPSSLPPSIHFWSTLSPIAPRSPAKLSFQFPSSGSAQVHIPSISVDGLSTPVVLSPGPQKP
Summary of the method: as §1

ERG = biological target: T3, ERG (Homo sapiens, UniProt P11308 1-479)
T3 sequence: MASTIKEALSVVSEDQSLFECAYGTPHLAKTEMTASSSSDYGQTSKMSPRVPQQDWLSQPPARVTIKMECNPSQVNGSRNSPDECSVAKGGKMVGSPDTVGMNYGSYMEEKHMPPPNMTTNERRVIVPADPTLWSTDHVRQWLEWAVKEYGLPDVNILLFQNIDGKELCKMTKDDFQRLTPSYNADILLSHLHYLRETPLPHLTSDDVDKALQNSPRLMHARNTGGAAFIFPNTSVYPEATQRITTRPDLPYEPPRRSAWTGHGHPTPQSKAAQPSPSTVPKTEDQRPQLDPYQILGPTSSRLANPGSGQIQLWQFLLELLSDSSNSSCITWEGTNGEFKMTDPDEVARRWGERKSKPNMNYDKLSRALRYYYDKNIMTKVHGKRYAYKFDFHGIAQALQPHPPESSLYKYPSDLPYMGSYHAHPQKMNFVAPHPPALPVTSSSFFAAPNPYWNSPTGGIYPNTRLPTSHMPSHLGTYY
Summary of the method: as §1

EHF = biological target: T4, EHF (Homo sapiens, UniProt Q9NZC4 1-300)
T4 sequence: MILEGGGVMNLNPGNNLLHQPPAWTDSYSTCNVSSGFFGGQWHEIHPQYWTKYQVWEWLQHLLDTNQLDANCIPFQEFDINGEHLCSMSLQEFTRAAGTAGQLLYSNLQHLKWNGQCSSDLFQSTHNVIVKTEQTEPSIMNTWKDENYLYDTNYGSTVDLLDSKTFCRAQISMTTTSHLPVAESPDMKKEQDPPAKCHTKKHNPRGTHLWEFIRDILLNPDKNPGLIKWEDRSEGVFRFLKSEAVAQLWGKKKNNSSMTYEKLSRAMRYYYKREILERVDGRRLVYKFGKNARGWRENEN
Summary of the method: as §1

SPI1 = SPI1 (Homo sapiens, UniProt P17947 1-270)
Summary of the method: as §1

SPIB = SPIB (Homo sapiens, UniProt Q01892 1-262)
SPIB, sequence (Q01892 whole entry): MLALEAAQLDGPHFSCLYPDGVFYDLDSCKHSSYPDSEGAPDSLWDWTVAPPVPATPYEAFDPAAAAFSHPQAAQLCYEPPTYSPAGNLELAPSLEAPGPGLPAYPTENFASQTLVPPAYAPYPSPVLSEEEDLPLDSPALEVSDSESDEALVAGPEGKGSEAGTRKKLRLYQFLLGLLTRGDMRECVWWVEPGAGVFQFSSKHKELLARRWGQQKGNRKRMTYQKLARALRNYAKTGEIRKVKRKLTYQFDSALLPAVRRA
Summary of the method: as §1

ETV5 = ETV5 (Homo sapiens, UniProt P41161 1-510)
ETV5, sequence (P41161 whole entry): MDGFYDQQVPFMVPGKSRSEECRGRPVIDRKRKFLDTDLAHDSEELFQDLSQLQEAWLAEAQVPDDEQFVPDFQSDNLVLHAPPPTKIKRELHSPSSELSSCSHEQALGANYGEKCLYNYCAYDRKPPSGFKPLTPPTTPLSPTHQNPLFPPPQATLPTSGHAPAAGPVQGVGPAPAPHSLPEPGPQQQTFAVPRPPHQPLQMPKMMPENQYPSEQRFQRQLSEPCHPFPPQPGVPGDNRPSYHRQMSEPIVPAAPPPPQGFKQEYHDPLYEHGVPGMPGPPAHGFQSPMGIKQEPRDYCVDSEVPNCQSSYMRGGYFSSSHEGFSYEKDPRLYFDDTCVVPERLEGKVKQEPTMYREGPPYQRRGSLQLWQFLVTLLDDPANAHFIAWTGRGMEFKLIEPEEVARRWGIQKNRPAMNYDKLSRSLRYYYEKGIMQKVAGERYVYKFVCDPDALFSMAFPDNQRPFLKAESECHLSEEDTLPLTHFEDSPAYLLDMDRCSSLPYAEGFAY
Summary of the method: as §1

ELF4 = ELF4 (Homo sapiens, UniProt Q99607 1-663)
ELF4, sequence (Q99607 whole entry): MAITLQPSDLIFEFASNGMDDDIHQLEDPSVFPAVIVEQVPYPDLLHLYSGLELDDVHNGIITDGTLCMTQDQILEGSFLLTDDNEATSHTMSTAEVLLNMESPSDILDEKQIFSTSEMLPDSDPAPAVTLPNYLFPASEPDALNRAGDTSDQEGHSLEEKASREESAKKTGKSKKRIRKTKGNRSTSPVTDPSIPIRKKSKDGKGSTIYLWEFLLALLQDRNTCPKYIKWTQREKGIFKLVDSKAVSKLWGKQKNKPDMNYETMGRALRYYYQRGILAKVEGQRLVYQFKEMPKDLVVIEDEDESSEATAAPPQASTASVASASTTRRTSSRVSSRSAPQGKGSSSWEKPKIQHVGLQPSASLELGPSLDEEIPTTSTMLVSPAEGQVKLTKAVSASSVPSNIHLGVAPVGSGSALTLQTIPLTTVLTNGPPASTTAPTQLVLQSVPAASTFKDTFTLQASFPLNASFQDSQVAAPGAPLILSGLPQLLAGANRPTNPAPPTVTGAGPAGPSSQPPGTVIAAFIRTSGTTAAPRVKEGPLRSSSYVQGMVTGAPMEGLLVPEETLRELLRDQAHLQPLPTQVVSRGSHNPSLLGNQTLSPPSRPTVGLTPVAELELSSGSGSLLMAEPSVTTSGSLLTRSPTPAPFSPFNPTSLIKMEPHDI
Summary of the method: as §1

ETV1 = ETV1 (Homo sapiens, UniProt P50549 1-477)
ETV1, sequence (P50549 whole entry): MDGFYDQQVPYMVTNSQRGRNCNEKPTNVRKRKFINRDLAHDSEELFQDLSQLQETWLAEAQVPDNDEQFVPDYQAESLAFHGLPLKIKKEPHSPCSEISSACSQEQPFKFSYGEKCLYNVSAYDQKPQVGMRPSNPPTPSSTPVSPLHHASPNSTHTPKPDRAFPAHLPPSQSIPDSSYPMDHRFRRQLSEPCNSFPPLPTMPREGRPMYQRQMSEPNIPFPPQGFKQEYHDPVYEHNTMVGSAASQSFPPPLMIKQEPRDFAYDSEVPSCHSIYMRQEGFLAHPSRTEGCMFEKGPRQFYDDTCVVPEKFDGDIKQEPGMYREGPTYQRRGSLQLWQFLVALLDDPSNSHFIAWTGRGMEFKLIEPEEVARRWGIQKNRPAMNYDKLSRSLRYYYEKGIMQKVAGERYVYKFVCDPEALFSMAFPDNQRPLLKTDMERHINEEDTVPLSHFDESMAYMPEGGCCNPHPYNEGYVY
Summary of the method: as §1

ETV3L = biological target: T5, ETV3L (Homo sapiens, UniProt Q6ZN32 1-361)
T5 sequence: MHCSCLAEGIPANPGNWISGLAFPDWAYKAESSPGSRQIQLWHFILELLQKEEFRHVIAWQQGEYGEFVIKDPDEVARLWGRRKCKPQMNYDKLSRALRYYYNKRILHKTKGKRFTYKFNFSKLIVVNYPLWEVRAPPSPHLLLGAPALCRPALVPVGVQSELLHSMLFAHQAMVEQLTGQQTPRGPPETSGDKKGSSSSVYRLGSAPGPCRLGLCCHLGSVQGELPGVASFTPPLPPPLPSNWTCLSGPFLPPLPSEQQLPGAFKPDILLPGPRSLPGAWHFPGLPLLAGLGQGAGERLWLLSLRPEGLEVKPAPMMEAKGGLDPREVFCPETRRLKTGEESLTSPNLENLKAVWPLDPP
Summary of the method: as §1

ETV7 = biological target: T6, ETV7 (Homo sapiens, UniProt Q9Y603 1-341)
T6 sequence: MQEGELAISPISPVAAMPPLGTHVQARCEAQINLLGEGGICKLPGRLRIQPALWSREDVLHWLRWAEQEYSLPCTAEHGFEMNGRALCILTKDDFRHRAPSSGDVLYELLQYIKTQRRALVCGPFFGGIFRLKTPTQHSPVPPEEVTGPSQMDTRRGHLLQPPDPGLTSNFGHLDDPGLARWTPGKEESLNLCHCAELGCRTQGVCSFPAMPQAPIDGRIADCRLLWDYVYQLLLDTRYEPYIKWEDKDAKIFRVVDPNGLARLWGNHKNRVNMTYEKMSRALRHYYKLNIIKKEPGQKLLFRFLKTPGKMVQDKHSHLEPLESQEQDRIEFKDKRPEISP
Summary of the method: as §1

ETV3 = biological target: T7, ETV3 (Homo sapiens, UniProt P41162-2 1-143)
T7 sequence: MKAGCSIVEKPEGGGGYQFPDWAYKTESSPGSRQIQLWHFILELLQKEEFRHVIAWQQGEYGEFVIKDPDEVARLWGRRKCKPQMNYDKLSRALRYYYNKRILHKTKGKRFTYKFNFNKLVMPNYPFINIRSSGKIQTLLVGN
Summary of the method: as §1

ETV6 = ETV6 (Homo sapiens, UniProt P41212 1-452)
ETV6, sequence (P41212 whole entry): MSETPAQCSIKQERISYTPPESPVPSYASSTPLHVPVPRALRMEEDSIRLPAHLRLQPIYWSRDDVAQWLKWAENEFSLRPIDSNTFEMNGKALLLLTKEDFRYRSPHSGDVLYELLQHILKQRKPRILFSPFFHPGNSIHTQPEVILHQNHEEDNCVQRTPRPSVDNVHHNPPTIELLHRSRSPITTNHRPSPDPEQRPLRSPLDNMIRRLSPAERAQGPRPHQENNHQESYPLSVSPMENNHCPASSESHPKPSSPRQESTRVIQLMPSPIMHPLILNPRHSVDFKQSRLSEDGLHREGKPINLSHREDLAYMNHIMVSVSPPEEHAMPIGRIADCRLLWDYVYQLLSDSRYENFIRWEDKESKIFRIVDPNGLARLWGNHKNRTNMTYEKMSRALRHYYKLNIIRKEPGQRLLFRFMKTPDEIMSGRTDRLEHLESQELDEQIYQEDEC
Summary of the method: as §1

GABPA = biological target: T8, GABPA (Homo sapiens, UniProt Q06546 1-454)
T8 sequence: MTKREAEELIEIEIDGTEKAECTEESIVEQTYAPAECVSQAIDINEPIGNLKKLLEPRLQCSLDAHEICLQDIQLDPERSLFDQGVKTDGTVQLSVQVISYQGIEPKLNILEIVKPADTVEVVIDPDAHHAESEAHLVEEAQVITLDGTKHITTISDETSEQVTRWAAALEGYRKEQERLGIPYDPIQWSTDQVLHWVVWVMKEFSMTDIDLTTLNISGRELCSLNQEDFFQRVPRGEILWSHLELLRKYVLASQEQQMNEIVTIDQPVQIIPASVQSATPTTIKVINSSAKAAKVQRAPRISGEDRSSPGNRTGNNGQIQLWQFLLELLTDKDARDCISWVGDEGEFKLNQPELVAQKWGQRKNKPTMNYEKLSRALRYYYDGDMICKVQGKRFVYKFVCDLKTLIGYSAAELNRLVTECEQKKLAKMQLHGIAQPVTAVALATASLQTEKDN
Summary of the method: as §1

ELF1 = ELF1 (Homo sapiens, UniProt P32519 1-619)
ELF1, sequence (P32519 whole entry): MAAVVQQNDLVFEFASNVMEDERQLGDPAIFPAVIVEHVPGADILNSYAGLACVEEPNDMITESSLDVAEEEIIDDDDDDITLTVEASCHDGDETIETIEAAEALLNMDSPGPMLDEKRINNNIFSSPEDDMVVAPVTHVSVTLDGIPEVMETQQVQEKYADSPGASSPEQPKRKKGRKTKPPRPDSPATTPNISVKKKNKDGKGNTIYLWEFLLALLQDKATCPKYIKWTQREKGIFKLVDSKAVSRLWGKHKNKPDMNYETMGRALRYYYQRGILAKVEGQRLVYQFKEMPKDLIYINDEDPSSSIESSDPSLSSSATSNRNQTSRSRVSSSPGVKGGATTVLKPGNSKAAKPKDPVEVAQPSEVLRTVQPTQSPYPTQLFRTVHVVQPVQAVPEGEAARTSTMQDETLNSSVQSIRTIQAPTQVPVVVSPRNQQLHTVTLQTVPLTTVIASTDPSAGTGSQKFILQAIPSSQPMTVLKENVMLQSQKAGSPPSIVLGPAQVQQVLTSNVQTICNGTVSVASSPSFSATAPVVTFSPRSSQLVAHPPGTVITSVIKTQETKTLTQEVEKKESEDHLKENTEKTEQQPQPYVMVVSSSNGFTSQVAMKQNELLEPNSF
Summary of the method: as §1

ELK3 = biological target: T9, ELK3 (Homo sapiens, UniProt P41970 1-407)
T9 sequence: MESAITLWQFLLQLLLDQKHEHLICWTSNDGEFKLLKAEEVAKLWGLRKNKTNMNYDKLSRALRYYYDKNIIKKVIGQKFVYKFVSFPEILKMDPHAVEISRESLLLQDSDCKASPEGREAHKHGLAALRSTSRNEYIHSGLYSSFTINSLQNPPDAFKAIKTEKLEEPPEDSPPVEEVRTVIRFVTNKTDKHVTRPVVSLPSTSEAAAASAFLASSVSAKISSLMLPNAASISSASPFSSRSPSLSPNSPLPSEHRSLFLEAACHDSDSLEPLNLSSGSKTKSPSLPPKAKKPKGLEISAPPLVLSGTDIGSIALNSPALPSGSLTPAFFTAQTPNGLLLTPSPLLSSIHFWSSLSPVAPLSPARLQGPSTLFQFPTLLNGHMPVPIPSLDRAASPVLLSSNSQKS
Summary of the method: as §1

ERF = biological target: T10, ERF (Homo sapiens, UniProt P50548 1-548)
T10 sequence: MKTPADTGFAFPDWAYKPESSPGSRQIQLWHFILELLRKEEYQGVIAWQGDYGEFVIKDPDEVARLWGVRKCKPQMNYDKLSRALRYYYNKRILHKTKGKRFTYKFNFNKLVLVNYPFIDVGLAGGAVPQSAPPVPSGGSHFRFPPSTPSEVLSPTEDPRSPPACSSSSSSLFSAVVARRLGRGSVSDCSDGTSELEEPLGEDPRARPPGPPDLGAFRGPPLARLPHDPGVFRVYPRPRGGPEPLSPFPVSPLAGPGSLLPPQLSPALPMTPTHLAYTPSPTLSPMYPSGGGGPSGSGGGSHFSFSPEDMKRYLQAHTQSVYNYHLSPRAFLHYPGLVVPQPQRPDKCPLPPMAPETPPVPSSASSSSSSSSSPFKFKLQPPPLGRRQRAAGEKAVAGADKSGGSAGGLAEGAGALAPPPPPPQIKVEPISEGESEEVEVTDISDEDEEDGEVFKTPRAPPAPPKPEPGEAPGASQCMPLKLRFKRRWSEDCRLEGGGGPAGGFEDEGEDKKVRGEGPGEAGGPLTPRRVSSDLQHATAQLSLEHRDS
Summary of the method: as §1

ETS2 = biological target: T11, ETS2 (Homo sapiens, UniProt P15036 1-469)
T11 sequence: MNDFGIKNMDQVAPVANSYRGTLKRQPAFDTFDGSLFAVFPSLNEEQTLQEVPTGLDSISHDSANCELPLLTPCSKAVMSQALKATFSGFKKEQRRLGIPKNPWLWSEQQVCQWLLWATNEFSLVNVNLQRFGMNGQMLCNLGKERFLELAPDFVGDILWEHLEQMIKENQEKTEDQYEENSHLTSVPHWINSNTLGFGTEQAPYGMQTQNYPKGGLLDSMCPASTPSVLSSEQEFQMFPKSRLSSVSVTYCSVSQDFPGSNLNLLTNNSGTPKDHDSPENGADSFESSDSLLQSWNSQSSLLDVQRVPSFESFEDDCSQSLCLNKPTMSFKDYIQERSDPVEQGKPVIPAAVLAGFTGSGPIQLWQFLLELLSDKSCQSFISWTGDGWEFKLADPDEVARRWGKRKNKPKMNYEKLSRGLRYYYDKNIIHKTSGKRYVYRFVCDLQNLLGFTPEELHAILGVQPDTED
Summary of the method: as §1

Sequence | binding signal (FLI1) | binding signal (ELK1) | binding signal (ERG) | binding signal (EHF) | binding signal (SPI1) | binding signal (SPIB) | binding signal (ETV5) | binding signal (ELF4) | binding signal (ETV1) | binding signal (ETV3L) | binding signal (ETV7) | binding signal (ETV3) | binding signal (ETV6) | binding signal (GABPA) | binding signal (ELF1) | binding signal (ELK3) | binding signal (ERF) | binding signal (ETS2)
AGTGAC | 1.07 fold enrichment (6-mer frequency, TF over GST control) | 1 fold enrichment (6-mer frequency, TF over GST control) | 1.1 fold enrichment (6-mer frequency, TF over GST control) | 1.08 fold enrichment (6-mer frequency, TF over GST control) | 1.33 fold enrichment (6-mer frequency, TF over GST control) | 1.04 fold enrichment (6-mer frequency, TF over GST control) | 1.05 fold enrichment (6-mer frequency, TF over GST control) | 1.05 fold enrichment (6-mer frequency, TF over GST control) | 1.03 fold enrichment (6-mer frequency, TF over GST control) | 1.1 fold enrichment (6-mer frequency, TF over GST control) | 1.03 fold enrichment (6-mer frequency, TF over GST control) | 1.1 fold enrichment (6-mer frequency, TF over GST control) | 1.11 fold enrichment (6-mer frequency, TF over GST control) | – | – | – | – | –
GCAACC | 1.06 fold enrichment (6-mer frequency, TF over GST control) | 1.07 fold enrichment (6-mer frequency, TF over GST control) | 1.04 fold enrichment (6-mer frequency, TF over GST control) | 1.11 fold enrichment (6-mer frequency, TF over GST control) | – | 1.04 fold enrichment (6-mer frequency, TF over GST control) | 1.04 fold enrichment (6-mer frequency, TF over GST control) | 1.03 fold enrichment (6-mer frequency, TF over GST control) | 1.02 fold enrichment (6-mer frequency, TF over GST control) | 1.03 fold enrichment (6-mer frequency, TF over GST control) | 1.01 fold enrichment (6-mer frequency, TF over GST control) | 1.02 fold enrichment (6-mer frequency, TF over GST control) | 1.02 fold enrichment (6-mer frequency, TF over GST control) | 1.06 fold enrichment (6-mer frequency, TF over GST control) | 1.13 fold enrichment (6-mer frequency, TF over GST control) | 1.09 fold enrichment (6-mer frequency, TF over GST control) | 1.1 fold enrichment (6-mer frequency, TF over GST control) | 1.03 fold enrichment (6-mer frequency, TF over GST control)
